Test results: paper PMC12136788
Positions count from the first letter of the chain named. In all, about 24,000 sequences were measured (“enrichment r”: median about 0.99, highest 2% from about 3.7 on). What follows is part of a selection rich in the highest values, with near analogues and random picks from the rest.

T1: UNK ZnF1-3 (human, UniProt Q9C0B0 31-174)
T1 sequence: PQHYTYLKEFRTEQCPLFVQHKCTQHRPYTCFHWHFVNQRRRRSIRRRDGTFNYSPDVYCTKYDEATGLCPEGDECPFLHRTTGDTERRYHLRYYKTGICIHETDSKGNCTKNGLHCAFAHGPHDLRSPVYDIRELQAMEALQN

B1: 32462045_32462714_1507_3pUTR_ENSMUSG00000027668_ENSMUST00000091257|mouse|control|control (ssRNA)
RNA: GGGAGUUCUACAGUCCGACGAUCACUCUUAUACACUUUCAGUACACUGGGGGUAGGAUGAAACUCAGAACAAAACUCAUCAACCAAAACAGAUAGUCGACAAAUUUCAUCUGUCAUUGCACAAGAAACCUUGUUUGCCACCUCCAACAGAGGAUUGAGCAUCA
B2: 7395510_7396407_2237_ncRNA_ENSMUSG00000031153_ENSMUST00000132456|mouse|control|control (ssRNA)
RNA: GGGAGUUCUACAGUCCGACGAUCAUGUUCUGCAGCUUCUUGUUCAUUUCUCGAAGGUUCUCAUCGCCUGGCUUCACUAGGUCUCUCAGGACACUGCCCAGCCCACUUCGGUCUGUGUGGCCUGCUGCCACAGACACAUCAAUCCAACAGAGGAUUGAGCAUCA
B3: chr9:14812383:14812384:-_ENSMUSG00000031934_ENSMUST00000164273|mus_mus|mus_mus_mus_hu_True|28_28 (ssRNA)
RNA: GGGAGUUCUACAGUCCGACGAUCAUAGCCCAGGUAGAUACACGCUAACAGUAUAAUGAUGAGUGUCAGCAGGCGGCAGCUAAUGUACUUGAUGAUUAAAUUAUUAGAGUUCUUUUUUGUCUUCAAGUACUGCUCCACAAUUGGCAACAGAGGAUUGAGCAUCA
B4: chr13:51246309:51246310:+_ENSMUSG00000021395_ENSMUST00000095797|mus_hu|FALSE|FALSE (ssRNA)
RNA: GGGAGUUCUACAGUCCGACGAUCCCCACAGUGAAGCACGAGGGACAGAGCGACUGCAGCUGUGGACAGAAAACUGAGGUACUGUGUUUACAUGGUGAGUGGUCGUUACCAUCCAACAGCACAAGGCACAAAAAAUGGGCAUCACAACAGAGGAUUGAGCAUCA
B5: chr11:54532911:54532912:-_ENSMUSG00000052298_ENSMUST00000064104|mus_hu|FALSE|FALSE (ssRNA)
RNA: GGGAGUUCUACAGUCCGACGAUCGGGUCGGCAGUGAAAAGAAAAAUGUUUAAAAUAGAAAAAAAAAACUGCAAAAUGGUGUUAGCAUUCACAAAAAAGAUCAUGCGAAGAUCAGAUCCAUACUGAUUAAACAUUGAAAAUUCACAACAGAGGAUUGAGCAUCA
B6: chr5:144471560:144471561:-_ENSMUSG00000051306_ENSMUST00000053287|mus_hu|FALSE|FALSE (ssRNA)
RNA: GGGAGUUCUACAGUCCGACGAUCGAGACUCCAGUAUCAGUGAAGACAAGAGACGCUGUAUCAAAAAGUGUUGUGUAAUAGAAACAUACUGUCGGCUUUACAAAUCAUGUCUGGGUUAUACAUUCAUAAUGUAAAUACUCAUCACAACAGAGGAUUGAGCAUCA
B7: chr7:140404665:140404666:+_ENSG00000090266_ENST00000247866|hu_hu|hu_hu_hu_mus_False|18_38 (ssRNA)
RNA: GGGAGUUCUACAGUCCGACGAUCUGCUCCUACUCGUCCAGAGAGUUUACAGUGUCAGUCCUCGUCAUCAGGAGGGAUUCCCAGUUCUUCAUCUGUCCACUGGGAAGGAUCUGGAUACGGAAAGUGACCCAGCACAGCAUCCGACAACAGAGGAUUGAGCAUCA
B8: chr6:89793807:89793808:+_ENSG00000146278_ENST00000336032|hu_mus|FALSE|FALSE (ssRNA)
RNA: GGGAGUUCUACAGUCCGACGAUCACUUCCCAUCCAGUGACUCGGAGGCUUUGGGAGGACACUAGGGGAAGGUGGGUCACUGAACUUUGCUCCGGCGUAAUUUUCCUUUUGGCUCACUUCUGUUAGAAAUGCUGAUUUCUUCAACAACAGAGGAUUGAGCAUCA
B9: chr9:104153060:104153061:-_ENSG00000136897_ENST00000374865|hu_mus|FALSE|FALSE (ssRNA)
RNA: GGGAGUUCUACAGUCCGACGAUCAUGAGAUUCCAAGCGACUCUGGAGAUCACUGGGCGGUGUGUAUGCUCGGCUUCGUAAGGGUGGACACACCAAAACAGGUUCUUUUUUCACUUCUUCCACUGUCUCUGCCACAACUGGCUCCAACAGAGGAUUGAGCAUCA
B10: chr19:37005844:37005845:-_ENSG00000254004_ENST00000523638|hu_mus|FALSE|FALSE (ssRNA)
RNA: GGGAGUUCUACAGUCCGACGAUCGGGAGUUUUCUUAGAUUCACUGGGUCUCUCUUCGGUAUGUUGUUUCUGAUGAGAAAGGAAGUUUCCUCUCUGGCUGAAGGCCUUCCCACAUUCCCCACACUUGUAGGACUCCCUCCUUGGCAACAGAGGAUUGAGCAUCA
B11: 118238769_118243032_844_CDS_ENSMUSG00000005102_ENSMUST00000005233|mouse|control|control (ssRNA)
RNA: GGGAGUUCUACAGUCCGACGAUCAGAGAAAUGGAGGAUGUCACACGAGCCAGGAGAGGGUUCACCACUACACACAGAAUACUGACGUUCUCGCCUGGACCUUCCUGAGGAGUAUGUCCGGGCUUUACCAUUUCCUACAAAGUCCAACAGAGGAUUGAGCAUCA
B12: chr1:150192712:150192713:-_ENSG00000143401_ENST00000314136|hu_hu|FALSE|FALSE (ssRNA)
RNA: GGGAGUUCUACAGUCCGACGAUCGCACCAUACUACACCUGUGUAAAAGUGAUCAUGUUUUAAUUAUGGGCUAAAAAUGACUAAUACAGUAAGCUUGAAUUUAAAAAAUUAAGUCUAAAUAAAUUGCUAGGGAAUUCCACAAUGCAACAGAGGAUUGAGCAUCA
B13: chr1:150192712:150192713:-_ENSG00000143401_ENST00000314136|hu_hu|motif|central (ssRNA)
RNA: B12 RNA with U81G, A82G
B14: chr16:94690093:94690094:+_ENSMUSG00000040785_ENSMUST00000117648|mus_hu|mus_mus_mus_hu_True|18_68 (ssRNA)
RNA: GGGAGUUCUACAGUCCGACGAUCGGGCUGGGAUGACGGACACACAGCCUCGAUUCCAGGGGGAAAAAAAAAUAGCCGAUACUAAUUAAAAAGUGUUAAUGAUUUUUGAAAAUCAGAUGUAGAUUAAAAAAGAUGAAAAGCAAACAACAGAGGAUUGAGCAUCA
B15: chr12:72179577:72179578:+_ENSG00000080371_ENST00000261263|hu_mus|motif|central (ssRNA)
RNA: GGGAGUUCUACAGUCCGACGAUCGUUUAGCACUUAAGGUCUCUGCAGUGUUAUAAACGUAAUUGAAAAUACUGUUAAUUCGGUAACUCCAUUGGUAAAAUGAUGUGACUUGGAAUAUGGCAGUCUUCAUGUUGAGGGCAAUGACAACAGAGGAUUGAGCAUCA

These binders were tested against T1, UNK ZnF1-3 (assay: nsRBNS (natural sequence RNA bind-n-seq); RBNS binding buffer (assumed for nsRBNS): 25 mM Tris pH 7.5, 150 mM KCl, 3 mM MgCl2, 0.01% Triton X-100, 500 ug/ml BSA, 20 U/ml SUPERase-In, 4 C; UNK is unkempt and MSI1 is Musashi-1; names of the RNAs are library labels; protein concentration not given here; high values mean tight binding).

Binder | binding signal [enrichment R]
B1 | 1.52
B2 | 0.526
B3 | 1.74
B4 | 1.39
B5 | 4.5
B6 | 1.01
B7 | 1.45
B8 | 0.744
B9 | 0.821
B10 | 0.845
B11 | 1.63
B12 | 5.25
B13 | 5.11
B14 | 3.66
B15 | 0.946
